ALR H2O2 inh: blocks human ALR sulfhydryl oxidase activity | AID 485317 | P55789 | purified ALR, DTT oxidation, H2O2 HRP-luminol luminescence | inhibition, % (no concentration beside the values) | hit rate 3.8% among 290,000;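 active = mean replicate inhibition above about 79%, with every replicate also reaching it, limit read from the data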
M18AAP inhibitor: blocks P. falciparum M18 aspartyl aminopeptidase. recombinant PfM18AAP, H-Glu-NHMec fluorogenic cleavage. inhibition, % at 7.35 µM. hit rate 1.2% among 290,000;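 active = inhibition above the campaign mean inhibition over all tested compounds plus 3 SD, cut at about 28% in these data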
CendR NRP1 mod: alters CendR peptide binding to human NRP-1 | O14786 | FAM-RPARPAR peptide binding to NRP-1, fluorescence polarization | inhibition, % at 25 µM | hit rate 0.85% among 360,000;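 active = inhibition or corrected inhibition above about 18%, plus a signal ratio from 0.5 to 1.5, limit read from the data, passing the limit was not always enough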
A3G deaminase: inhibitors of human APOBEC3G DNA deaminase; AID 493012; inhibition, % at 20 µM; hit rate 0.28% among 330,000; recombinant A3G, ssDNA deamination FAM/TAMRA fluorescence;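 active = inhibition of at least 40% at 20 µM, with no more than 30% in the related APOBEC3A deaminase screen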
Yeast superoxide: yeast age-related superoxide inhibition as caloric restriction mimetic; superoxide response (% of plate mean), % at 10 µM; hit rate 0.18% among 330,000; AID 2690; S. cerevisiae aged cells, superoxide DHE fluorescence; active compounds read low;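 active = superoxide response under a set limit, about three screen SD below normal, cut at about 65% in these data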;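 also: yeast aged for seven days with compound at 30 °C before DHE staining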
A3A deaminase: human APOBEC3A DNA deaminase inhibition; P31941; recombinant A3A, FAM/TAMRA ssDNA deamination fluorescence; inhibition, % at 20 µM; hit rate 0.41% among 330,000;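 active = at least 40% inhibition at 20 µM here, with at most 30% in a related deaminase screen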
A number is an active result; - = inactive; . = not tested or not shown. In the library only some 5.2% were active in any assay of this set; here they are far more common.

SMILES	ALR H2O2 inh	M18AAP inhibitor	CendR NRP1 mod	A3G deaminase	Yeast superoxide	A3A deaminase
COc1ccc(C(=O)Nc2cccc(S(=O)(=O)NC3=NCCC3)c2)cc1OC	-	.	-	-	-	-
COc1ccc(C2/C=C\CN(C(=O)C3CCCC3)[C@H](Cc3ccccc3)C(=O)N2Cc2ccc(F)cc2)cc1 (stereo partly drawn)	-	.	-	-	-	-
COc1ccc(N2CCN(C(=O)CCCn3nnnc3CN3CCOCC3)C(C)C2)cc1 (stereo not drawn)	99.0	-	-	-	-	-
COc1ccc(NC(=O)c2coc(C)c2)cc1	-	-	-	-	-	-
O=C(NCc1cccnc1)c1ccc2c(c1)N(Cc1ccccc1)CCS2	92	30	-	-	-	-
COCCOC(=O)C1=C(C)NC(=O)NC1c1cccs1 (stereo not drawn)	-	-	-	-	-	-
CCOC(=O)CSc1n[nH]c(NC(=O)c2cccc(C(F)(F)F)c2)n1	98.9	-	-	-	-	-
CC(C(=O)NN=C(c1ccccc1)c1ccccc1)N1CCOCC1 (stereo not drawn)	.	-	26	-	-	-
C=CC[n+]1c(-c2ccc(C)cc2)csc1Nc1c(C)n(C)n(-c2ccccc2)c1=O	99	-	-	-	-	-
CCN(CC)c1ccc(N2C(=O)/C(=C\c3cccnc3)SC2=S)cc1	-	-	-	-	-	-
CCCN(C(=O)CSCc1ccc(Cl)cc1)c1c(N)n(Cc2ccccc2)c(=O)[nH]c1=O	.	.	27	-	-	-
Cc1nc(N)nc(Nc2ccc(C#N)cc2)c1Br	-	-	17	-	-	-
CN(C)c1ccc(/C=N/NC(=O)c2ccnn2C)cc1	99	-	-	-	-	-
O=C(COC(=O)/C=C/c1ccc(C(F)(F)F)cc1)NC1CC1	.	.	-	-	-	-
COc1ccccc1CNc1nc(C)c(C(C)=O)s1	-	-	-	-	-	-
Cc1cc(-c2n[nH]c(=S)n2/N=C/c2c[nH]c3ccccc23)n[nH]1	-	-	-	-	-	-
CCC(=O)Nc1cccc(-c2cnc3ccccc3n2)c1	87.9	-	-	-	-	-
CCOC(=O)[C@]12CCCC=C1N(CCC1=CCCCC1)C(=O)[C@H](CC(=O)NCCc1ccccc1OC)C2	.	.	-	.	.	.
COc1cc(CCC(N)c2cccc(O)c2)cc(OC)c1OC (stereo not drawn)	.	.	25.9	.	.	.
CCC1(C)Nc2ccccc2C(=O)N1O (stereo not drawn)	-	-	26	-	-	-
Cc1nc2ccccn2c1C(=O)NNS(=O)(=O)c1ccc(Cl)cc1	.	-	-	-	-	-
CCc1cc(-c2nc(N)ncc2-c2csc(C)n2)c(O)cc1OC	-	-	-	-	-	-
Cc1c(Br)cc(-c2nnco2)cc1Br	-	-	20.8	-	-	-
Cc1ccn2c(-c3n[nH]c(=S)n3C)c(C)nc2c1	95	-	-	-	-	-
COc1ccc(CN2C(=O)NC(C)(c3ccc(C)cc3)C2=O)cc1F (stereo not drawn)	-	-	-	-	-	-
SMILES	ALR H2O2 inh	M18AAP inhibitor	CendR NRP1 mod	A3G deaminase	Yeast superoxide	A3A deaminase
CCc1nnc(NS(=O)(=O)c2ccc(NC(=O)/C=C/c3ccc(F)cc3)cc2)s1	98	-	-	-	-	-
Cc1cc(N)ccc1N=Nc1c(C)n(C)n(-c2ccccc2)c1=O	99	-	-	-	-	-
c1cc(N2CCCCC2)nc(N2CCCCC2)n1	.	.	-	.	.	.
Oc1ccc(C23CC4CC(CC(C4)C2)C3)cc1O	98.8	90.2	-	.	-	.
CNC(=O)CCc1[nH]c2ccccc2c1Sc1ccccc1	98.5	-	-	-	-	-
C/C(N)=C(/C#N)C(=O)COC(=O)CNC(=O)c1ccc(Cl)cc1Cl	-	-	-	-	-	-
Cc1cc(C)cc(-n2cccc2/C=C2/C(=N)N3C(=NC2=O)SN=C3S(C)(=O)=O)c1	88.0	-	-	-	-	-
Cc1ccc(C(=O)NCCN2C3=NC[C@H](C)N3C[C@H]2Cc2ccc(O)cc2)cc1Br	-	-	25.1	-	.	-
C=CCn1c(=S)[nH]c2scc(-c3ccc(C)o3)c2c1=O	98	-	-	-	-	-
Cc1ccc(-c2ccc(SCC(=O)NC3CCCCC3)nn2)cc1	-	-	-	-	-	-
CCCCCCn1c(=O)c(-c2ccccc2)c(O)c2ccccc21	.	-	-	-	-	-
